This is a sample that favours compounds with a hit; in the whole collection about 2.1% have one here.
Avidin bead fluor = compound fluoresces at 488/530 nm on avidin beads; 0.38% of 220,000 active; compound fluorescence 488/530 nm, flow cytometry; hits give high values; fluorescence (KMESF) at 10 µM; in the data active = fluorescence above about 47
EP2 modulator = modulates human prostaglandin E2 receptor EP2 signaling. 0.83% of 260,000 active. EP2-expressing cells, cAMP HTRF FRET, PGE2 co-stimulation. AID 940. P43116. induction, % at 25 µM;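 active = compounds whose cAMP rise, as percent of the full-agonist control response, exceeds 60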;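 note: rat C6 glioma line stably carrying human EP2 under a CMV promoter; the protocol text gives 20 µM as final concentration; 100% = response of wells given 1 µM PGE2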
Target sequence (P43116 whole entry, looked up): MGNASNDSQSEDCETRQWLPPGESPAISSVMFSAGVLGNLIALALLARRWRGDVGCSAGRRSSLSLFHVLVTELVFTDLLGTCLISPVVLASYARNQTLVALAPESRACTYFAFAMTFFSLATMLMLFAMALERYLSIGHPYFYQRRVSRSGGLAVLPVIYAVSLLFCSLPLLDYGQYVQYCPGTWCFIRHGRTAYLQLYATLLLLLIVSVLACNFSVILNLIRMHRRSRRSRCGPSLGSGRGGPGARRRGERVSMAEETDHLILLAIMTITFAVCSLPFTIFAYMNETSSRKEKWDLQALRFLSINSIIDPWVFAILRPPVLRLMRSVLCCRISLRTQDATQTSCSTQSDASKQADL
GSH fluor = GSH bead compound fluorescence profile; 0.25% of 190,000 active; GSH beads flow cytometry, compound fluorescence 488/530 nm; hits give high values; fluorescence (KMESF) at 10 µM; in the data active = fluorescence above about 89;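 note: glutathione beads carrying GST-tagged Bcl family fusion proteins plus one bare bead set; values are compound well signal with DMSO vehicle wells as background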
HMGR II inh = inhibitors of class II HMG-CoA reductase from Enterococcus faecalis | 0.41% of 190,000 active | purified E. faecalis HMGR, NADPH absorbance 340 nm kinetic | inhibition, % at 10 µM;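 active = inhibition above a set limit, the median over all tested compounds plus 3 SD, cut at about 9.5% in these data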;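 note: enzyme runs in reverse so mevalonate oxidation gives rising NADPH absorbance; 0% = complete reaction with DMSO and 100% = background rate lacking mevalonate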
PGE2 EP2 inh = inhibitors of human EP2 prostaglandin E2 receptor; P43116; C6 glioma cells expressing human EP2, cAMP TR-FRET; cells stimulated with saturating PGE2; inhibition, % at 25 µM; 0.52% of 260,000 active; AID 1422;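 active = percent inhibition above 40 after rounding to a whole number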;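 note: rat C6 glioma host cells with rolipram phosphodiesterase inhibitor present; the protocol text gives 20 µM as final concentration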
Numbers without * were called inactive; · = no result given; ! = repeats disagree.

SMILES | Avidin bead fluor | EP2 modulator | GSH fluor | HMGR II inh | PGE2 EP2 inh
Cn1c(=S)c2[nH]c(SCCN3C(=O)c4ccccc4C3=O)nc2n(C)c1=O | · | 20.6 | · | · | 40.6*
O=c1[nH]c2cc3c(cc2cc1CN(Cc1nnnn1Cc1ccccc1)C1CCCCC1)OCCO3 | · | 2.7 | · | · | 7.5
COc1ccc(-n2nnnc2SCC(=O)Nc2cccc(C(C)=O)c2)c(OC)c1 | · | -89.4 | · | · | 7.9
CNCc1nc2ccccc2[nH]1 | 11 | 17.1 | 20 | 12.5* | 7.0
CCSc1nc2c(c(=O)[nH]c(=O)n2C)n1C(C)C | · | 22.9 | · | · | 11.2
Cc1ccc(-c2ccc(OCC(=O)N3CCOCC3)cc2)cc1 | 16 | 1.3 | 31 | 0.3 | 16.5
COc1ccc(N=C2S/C(=C\c3ccc(OCC(=O)O)cc3)C(=O)N2CCc2c[nH]c3ccccc23)cc1 | 11 | 22.5 | 27 | 10.4* | -0.8
Cc1cc(C)nc(N/N=C2/CCCC/C2=C\c2ccccc2)n1 | 11 | -54.2 | 16 | 13.6* | 4.5
COc1nc(Nc2ccc(C(C)=O)cc2)nc(OC)n1 | 76* | -18.9 | 33 | -0.6 | 4.4
CS(=O)(=O)N1CCCC(C(=O)NCc2ccco2)C1 (stereo unspecified) | 34 | 4.0 | 17 | -1.4 | 7.5
COc1ccccc1CN(Cc1cc2c(C)ccc(C)c2[nH]c1=O)Cc1nnnn1C1CCCCC1 | · | 51.2 | · | · | 9.9
COc1cccc(/C=C2/SC(=O)N(C)C2=O)c1OCc1ccc(C(=O)O)cc1 | 8 | 1.1 | 7 | 10.5* | 2.6
COc1ccc(N=c2oc3c(OC)cccc3cc2C(=O)NC2CCCC2)cc1 | · | 79.4* | · | · | 4.5
COc1ccc(N=C2S/C(=C\c3ccc(N4CCOCC4)o3)C(=O)N2CCc2c[nH]c3ccccc23)cc1 | 23 | 23.2 | 113* | -4.6 | 7.0
CC1(C)CC(=O)c2sc(NC(=O)c3ccccc3)nc2C1 | 10 | -31.3 | 9 | -1.4 | 6.1
COc1cccc(C2NC(=O)NC(O)(C(F)(F)F)C2C(=O)c2cccnc2)c1OC (stereo unspecified) | 23 | 10.8 | 11 | 18.7* | 8.2
COC(=O)c1ccccc1S(=O)(=O)N(Cc1ccco1)Cc1cc2c(C)cc(C)cc2[nH]c1=O | · | 1.1 | · | · | 12.8
Cc1cc(NC(=O)c2cnn3c(C(F)(F)F)cc(-c4ccccc4)nc23)no1 | 21 | -54.9 | 15 | -1.7 | 51.0*
CCN1c2ncccc2C(=O)NC12CCN(C(=O)CCn1nccc1C)CC2 | · | -32.8 | · | · | 10.3
COCCn1nnnc1C(c1cc2cc(OC)ccc2[nH]c1=O)N1CCN(c2ccccc2)CC1 (stereo unspecified) | · | 5.2 | · | · | 8.0
CCNC(=O)Cn1c(=O)c(=O)n(Cc2ccccc2)c2ccc(Cl)cc21 | 57* | 1.2 | 15 | -11.1 | 6.9
CC1CCN(CC(O)c2ccc3c(c2)CCCN3C(=O)c2ccccc2F)CC1 (stereo unspecified) | · | -44.4 | · | · | 5.9
Cn1ccnc1Sc1nc2ccccc2nc1NS(=O)(=O)c1ccccc1 | 27 | 50.0 | 20 | -2.5 | 51.6*
COc1ccc(C2C(C(C)=O)=C(O)C(=O)N2CC#N)cc1OC (stereo unspecified) | · | 0.6 | · | · | 8.6
CCOC(=O)CSc1ccc(C(=O)Nc2ccc(OC)cc2)cn1 | 12 | 4.0 | 15 | -3.1 | 28.5
SMILES | Avidin bead fluor | EP2 modulator | GSH fluor | HMGR II inh | PGE2 EP2 inh
Clc1ccc(-c2noc(C3CCCNC3)n2)cc1 (stereo unspecified) | · | -75.3 | · | · | 10.8
CS(=O)(=O)N(CC(=O)N1CCC(C(N)=O)CC1)c1ccc(Cl)c(Cl)c1 | · | -10.8 | · | · | 9.4
C/C(Cl)=C/CSc1nc2c(c(=O)n(C)c(=O)n2C)n1Cc1ccc(F)cc1 | · | 41.8 | · | · | 12.1
COc1cc(NC(=S)NC(=O)c2ccc(C(C)(C)C)cc2)ccc1NC(=O)c1cccs1 | 7 | 42.9 | 20 | 0.4 | 7.4
Oc1c(CN2CCN(c3ccccc3)CC2)cc(Br)c2cccnc12 | 8 | 15.4 | · | · | 40.9*!
O=C(O/N=C1\CCS(=O)(=O)c2sccc21)c1ccccc1 | 51* | 2.0 | 16 | 4.6 | 2.6
Cc1ccc2[nH]c(C)cc(=S)c2c1 | 5 | 75.0*! | 21 | -0.6 | 12.7
COc1cc2c(cc1NC(=S)Nc1cccc3ccccc13)oc1ccccc12 | 9 | -27.9 | 46 | 0.8 | 42.5*
Cc1ccc(S(=O)(=O)NNC(=O)CCCCC(=O)NNS(=O)(=O)c2ccc(C)cc2)cc1 | 22 | 25.9 | 12 | 13.3* | 4.2
Cc1ccc(CN(CCCn2ccnc2)Cc2cc3ccccc3nc2N(C)C)o1 | · | -7.7 | · | · | 4.3
Cc1nc(SCC(=O)c2c[nH]c3ccccc23)c2c(C)c(C)sc2n1 | · | 20.9 | · | · | 11.1
COc1ccc(NC(=S)N(Cc2cc3ccc(C)cc3[nH]c2=O)C2CCCCC2)cc1 | · | 6.7 | · | · | 13.4
CC(C)c1nc2sc3c(=O)[nH]cnc3c2c2c1CCCC2 | 3 | 43.0 | · | · | 9.0
O=[N+]([O-])c1ccccc1OCCOCCOc1cccc2cccnc12 | 16 | -2.9 | 17 | 11.7* | 4.0
CCCC(=O)Nc1sc(C(=O)Nc2ccccc2OC)c(C)c1C(=O)OC | · | -2.1 | · | · | 12.6
O=C(COc1ccccc1C(=O)N/N=C\c1ccc(O)c(O)c1)N/N=C/c1ccc(O)c(O)c1 | 4 | 5.5 | 4 | 28.7* | ·
COc1ccc(OC)c(S(=O)(=O)Nc2ccc(O)c3ccccc23)c1 | 6 | -27.0 | 17 | 7.6 | 42.1*
Cc1ccccc1OCCC(=O)OCC(=O)Nc1cc(S(=O)(=O)N2CCOCC2)ccc1Cl | 20 | -12.5 | 12 | 13.4* | 5.3
Cc1ccc(S(=O)(=O)Nc2nc(C)cc(NCCN)n2)cc1 | 7 | 9.6 | 279* | 1.4 | 18.7
CCOC(=O)c1oc2cccc(OCC(O)CNC(C)C)c2c1C (stereo unspecified) | 127* | · | 31 | -6.4 | ·
O=C1CCCc2ccccc2N1Cc1ccccc1Cl | 15 | 15.7 | 24 | -10.2 | 10.6
O=C(Nc1nc2ccccc2s1)c1c(O)c2ccccc2[nH]c1=O | · | -17.7 | · | · | 10.6
CCCn1c(N)c(C(=O)CSc2nc3ccccc3c(=O)n2Cc2ccccc2)c(=O)[nH]c1=O | 64* | -20.5 | 16 | -2.9 | 10.3
CCCCNC(=O)COC(=O)CCC(=O)c1ccc(F)cc1 | 8 | 9.1 | 266* | -1.9 | 7.4
COc1ccccc1-c1nc2ccccc2c(=O)n1NC(=O)c1cccs1 | 14 | 53.6 | 108* | -4.8 | 5.8
CCOC(=O)CSc1ccc(-c2nc3ccccc3[nH]2)cn1 | 9 | -49.4 | 12 | -2.5 | 42.3*!

Assay outcomes from PubChem BioAssay.
